# Compounds without any hit were thinned out: in the full panel of roughly 83,000, 20% have a hit.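 Single-dose data. Exposure time 48 hours. Values below 10 considered active.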 Values without a mark were called inactive. Active and inactive are the calls of the source.
# Tested on: NCI-H322M lung
# Test: NCI-60 one-dose screen, 48 h (100 = growth as untreated, 0 = no growth, -100 = all killed)
# Conditions: 10 µM unless noted
row,SMILES,growth
1,O=C1NC(=O)C(=Cc2cn(Cc3cn(Cc4ccc(Cl)cc4Cl)nn3)c3ccccc23)C(=O)N1,92.4%
2,CN1CCN(Cc2ccc(C(=O)Nc3cncc(C#Cc4cnc(N)c5ccccc45)c3)cc2C(F)(F)F)CC1,-31.5% (active)
3,COc1ccc(C2C3=C(COC3=O)N(CCO)c3cc4c(cc32)OCCO4)cc1 (centres undefined),125%
4,O=C(Nc1ccc(I)cc1F)c1cc(Cl)ccc1O,8.59% (active)
5,NCCOc1ccccc1/C=C1\c2ccccc2-c2ccc([N+](=O)[O-])cc21,51.1%
6,O=c1oc2ccc(I)cc2c(=O)n1-c1ccc(Cl)cc1F,5.32% (active)
7,COc1cc(/C=C2\CN(C)C/C(=C\c3cc(CN4CCOCC4)c(O)c(OC)c3)C2=O)cc(CN2CCOCC2)c1O,67.5%
8,CCOC(=O)c1sc(-c2ccc(OS(=O)(=O)C[C@]34CCC(CC3=O)C4(C)C)c(C=O)c2)nc1C,50.4%
9,COc1ccc(/C=C2/SC(=O)N(CC(=O)N3CCN(c4cc5c(cc4F)c(=O)c(C(=O)O)cn5C4CC4)CC3)C2=O)cc1,99%
10,COc1ccc(C)c2sc(N(Cc3cccnc3)C(=O)c3ccc(C#N)cc3)nc12,6.37% (active)
11,NC(=O)CSc1nc(-c2ccc(F)cc2)cc(-c2ccco2)n1,99.9%
12,CC(=O)c1ccc(Nc2nc(NCCO)nc(Nc3ccc(Cl)cc3)n2)cc1,97.1%
13,O=c1c2cc(F)cc(Cl)c2sc2c(Cl)nc3ccccc3c12,97.8%
14,O=Cc1cc2ccccc2nc1Nc1nccs1,91.8%

# Source: PubChem BioAssay (NCI)
